Results filed as inconclusive are left out. Where a call stands in place of a potency, no number is given. Calls of active or inactive are those of the source. Calls come from the whole dose curve; as a rule, active = well fitted inhibition curve with a large enough effect; inconclusive = small, poorly fitted or top-dose-only effect; inactive = flat fitted curve, though single readings scatter.
Potency is the fitted concentration of half-maximal effect.

In one assay the test system is CP305. The assay can be described thus: qHTS profiling for inhibitors of Plasmodium falciparum proliferation (AID 504749). Note: nearly all actives have a fitted effect of over 60% in size. Conditions: P. falciparum in erythrocytes, SYBR Green DNA, 72 h; series mostly up to 28.7 µM. The essentials:
(§1)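 SYBR Green fluorescence (ex 485 nm, em 535 nm) reports parasite DNA after 72 h compound exposure of infected red cells at 0.3% parasitemia, 2.5% hematocrit; signal normalized to 0.29 uM artemisinin and vehicle wells.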
On the technique in general: qHTS replaces the single test concentration by a dilution series.
Turning to `CCOc1cc(N)c(Cl)cc1C(=O)NCC1CN(Cc2ccc(F)cc2)CCO1` (configuration not stated), the Potency is 10.7 µM (active).
Still for that read-out and setting: the value for `COc1c(N2CCNC(C)C2)c(F)cc2c(=O)c(C(=O)O)cn(C3CC3)c12` (configuration not stated) was “inactive”; that for `CCn1cc(C(=O)O)c(=O)c2cc(F)c(N3CCNCC3)nc21` was “inactive”; that for `CC(C)(C)C(=O)OCOP(=O)(COCCn1cnc2c(N)ncnc21)OCOC(=O)C(C)(C)C` was “inactive”.
Turning to `COc1cc2c(Nc3ccc(Br)cc3F)ncnc2cc1OCC1CCN(C)CC1`, the Potency was 2.39 µM (active).
On the same count and under the same terms, the value for `COc1ccc(C(=O)CC(=O)c2ccc(C(C)(C)C)cc2)cc1` was “inactive”.
Take `CCCCOc1ccc(CC(=O)NO)cc1`: the Potency was 4.55 µM (active).
Same read-out and setting: then `COc1nc(N)nc2c1ncn2[C@@H]1O[C@H](CO)[C@@H](O)[C@@H]1O`, with “inactive”; and `CCC(C)(C)c1ccc(CC(C)CN2C[C@@H](C)O[C@@H](C)C2)cc1` (some centres not stated), with “inactive”; and `NC(=O)N1c2ccccc2CC(=O)c2ccccc21`, with “inactive”.
For `CN1CCCC(n2nc(Cc3ccc(Cl)cc3)c3ccccc3c2=O)CC1` (configuration not stated), the Potency entry is “inactive”.
As to `COc1cccc(N(C)C(=S)Oc2ccc3c(c2)CCCC3)n1`, the Potency result was “inactive”.
Still for that read-out and setting: then `CNCC[C@H](Oc1cccc2ccccc12)c1cccs1`, with “inactive”; and `N[C@@H](Cc1ccc(O)c(O)c1)C(=O)O`, with “inactive”; and `COc1cc([C@@H]2c3cc4c(cc3[C@H](O)[C@H]3COC(=O)[C@H]23)OCO4)cc(OC)c1OC`, with 6.75 µM (active).
Take `CCCc1cc(C(N)=S)ccn1`: the Potency entry was “inactive”.
On the same count and under the same terms, then `CC1=CC(=O)c2ccccc2C1=O`, with “inactive”; and `CN(Cc1cc(Br)cc(Br)c1N)C1CCCCC1`, with “inactive”; and `CCCc1nc(C)c2c(=O)[nH]c(-c3cc(S(=O)(=O)N4CCN(CC)CC4)ccc3OCC)nn12`, with “inactive”.

In another assay the test system is CP315. Described as above. As to conditions: P. falciparum in erythrocytes, SYBR Green DNA, 72 h; series mostly up to 28.7 µM. The essentials:
as §1
In the case of `COC(=O)Nc1nc2ccc(C(=O)c3ccccc3)cc2[nH]1`, the Potency entry was “inactive”.
Still for that read-out and setting: then `Oc1c(Cl)cc(Cl)c2cccnc12`, with “inactive”.
As for `Cc1oc(=O)oc1CN1CCN(c2cc3c(cc2F)c(=O)c(C(=O)O)c2n3C(C)S2)CC1` (configuration not stated), the Potency entry is “inactive”.
Turning to `CCOC(=O)c1ccc(C#Cc2ccc3c(c2)C(C)(C)CCS3)nc1`, the Potency entry was “inactive”.
On the same count and under the same terms, the value for `COc1c(N2CCNC(C)C2)c(F)cc2c(=O)c(C(=O)O)cn(C3CC3)c12` (configuration not stated) was “inactive”; that for `CCn1cc(C(=O)O)c(=O)c2cc(F)c(N3CCNCC3)nc21` was “inactive”; that for `CC(C)(C)C(=O)OCOP(=O)(COCCn1cnc2c(N)ncnc21)OCOC(=O)C(C)(C)C` was “inactive”.
For the compound `CC(N)C12CC3CC(CC(C3)C1)C2` (configuration not stated), the Potency entry is “inactive”.
Same read-out and setting: then `COc1cc2c(Nc3ccc(Br)cc3F)ncnc2cc1OCC1CCN(C)CC1`, with “inactive”; and `COc1ccc(C(=O)CC(=O)c2ccc(C(C)(C)C)cc2)cc1`, with “inactive”.
On the same count and under the same terms, the value for `COc1nc(N)nc2c1ncn2[C@@H]1O[C@H](CO)[C@@H](O)[C@@H]1O` was “inactive”.
The same measure, in the same setting: the value for `CCC(C)(C)c1ccc(CC(C)CN2C[C@@H](C)O[C@@H](C)C2)cc1` (some centres not stated) was “inactive”; that for `NC(=O)N1c2ccccc2CC(=O)c2ccccc21` was “inactive”; that for `CN1CCCC(n2nc(Cc3ccc(Cl)cc3)c3ccccc3c2=O)CC1` (configuration not stated) was “inactive”.
`CCn1cc(C(=O)O)c(=O)c2cc(F)c(N3CCNCC3)cc21`: the Potency result was “inactive”.
As to `COc1cccc(N(C)C(=S)Oc2ccc3c(c2)CCCC3)n1`, the Potency entry is “inactive”.
Still for that read-out and setting: the value for `CNCC[C@H](Oc1cccc2ccccc12)c1cccs1` was “inactive”; that for `N[C@@H](Cc1ccc(O)c(O)c1)C(=O)O` was “inactive”; that for `CCCc1cc(C(N)=S)ccn1` was “inactive”.
On to `CC1=CC(=O)c2ccccc2C1=O`, for which the Potency entry was “inactive”.
With `CN(Cc1cc(Br)cc(Br)c1N)C1CCCCC1`, the Potency entry is “inactive”.
Still for that read-out and setting: then `CCn1cc(C(=O)O)c(=O)c2cc(F)c(N3CCN(C)CC3)cc21`, with “inactive”; and `CCCc1nc(C)c2c(=O)[nH]c(-c3cc(S(=O)(=O)N4CCN(CC)CC4)ccc3OCC)nn12`, with “inactive”.

The values are drawn from PubChem BioAssay (NCATS).
